According to PubChem BioAssay (Tox21):
Records with an inconclusive call do not appear. The source made the active and inactive calls. Unless noted, calls come from the whole dose curve.

What was measured:
[1] = Nuclear factor erythroid 2-related factor 2/antioxidant responsive element (Nrf2/ARE) small molecule agonists: qHTS cell viability counter screen in human keratinocytes (AID 1919968; active = well fitted curve in the direction sought with a large enough effect in the repeat runs; an effect the other way counts as inactive or inconclusive; note: nearly all actives have a fitted effect of over 55% in size)
How it was run: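 Parallel cytotoxicity read: KeratinoSens HaCaT cells, compound treatment 23 h, viability by CellTiter-Fluor fluorescence 1 h post-reagent.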

[2] = Nuclear factor erythroid 2-related factor 2/antioxidant responsive element (Nrf2/ARE) small molecule agonists: luciferase reporter gene qHTS assay in human keratinocytes (AID 1919969); note: nearly all actives have a fitted effect of over 35% in size; note: potency is the fitted concentration of half-maximal effect
[3] = molecular target: Gonadotropin-releasing hormone receptor (Homo sapiens) (UniProt P30968); assay: Human gonadotropin-releasing hormone receptor (GnRHR) small molecule agonists, calcium flux assay in GnRHR-HEK293 cells (AID 1920063); note: nearly all actives have a fitted effect of over 35% in size
Chain of Gonadotropin-releasing hormone receptor (Homo sapiens) (P30968 whole entry, looked up): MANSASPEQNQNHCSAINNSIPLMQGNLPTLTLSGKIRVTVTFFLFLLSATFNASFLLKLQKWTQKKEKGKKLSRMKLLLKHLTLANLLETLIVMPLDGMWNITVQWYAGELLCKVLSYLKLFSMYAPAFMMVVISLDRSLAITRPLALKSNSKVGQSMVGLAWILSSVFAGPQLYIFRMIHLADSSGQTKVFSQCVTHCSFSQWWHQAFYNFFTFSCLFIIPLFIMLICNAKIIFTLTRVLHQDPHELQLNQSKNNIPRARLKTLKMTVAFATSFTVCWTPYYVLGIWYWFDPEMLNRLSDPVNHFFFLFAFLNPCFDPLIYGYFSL
How it was run: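 Calcium flux, agonist mode, human GnRHR stably integrated in HEK293; dye 1 h at 37 C before compound; Ex/Em=480/540 kinetic read, 3 min; 15 concentrations, triplicate.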

[4] = molecular target: KiSS-1 receptor (Homo sapiens) (UniProt Q969F8); assay: Human kisspeptin (KISS1R) small molecule agonists, calcium flux assay in KISS1R-HEK293 cells (AID 1920064; active = well fitted curve in the direction sought with a large enough effect in the repeat runs; an effect the other way counts as inactive or inconclusive)
Chain of KiSS-1 receptor (Homo sapiens) (Q969F8 whole entry, looked up): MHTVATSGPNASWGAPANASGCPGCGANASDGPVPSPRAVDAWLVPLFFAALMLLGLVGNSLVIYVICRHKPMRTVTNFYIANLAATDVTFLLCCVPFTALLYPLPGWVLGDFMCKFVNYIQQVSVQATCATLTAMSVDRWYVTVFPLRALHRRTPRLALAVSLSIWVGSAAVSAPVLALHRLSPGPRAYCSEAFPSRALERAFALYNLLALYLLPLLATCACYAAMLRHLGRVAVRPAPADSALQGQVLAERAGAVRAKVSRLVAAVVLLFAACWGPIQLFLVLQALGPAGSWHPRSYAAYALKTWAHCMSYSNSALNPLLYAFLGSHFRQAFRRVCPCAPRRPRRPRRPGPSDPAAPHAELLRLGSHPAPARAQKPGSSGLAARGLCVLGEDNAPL
How it was run: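 Triplicate 15-concentration series were applied to dye-loaded human KISS1R HEK293 cells, and agonist-evoked calcium fluorescence was captured for 3 min.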

[5] = G protein-coupled receptor (GPCR) small molecule agonists, calcium flux assay: HEK293 wild type cell line counter screen (AID 1920065)
How it was run: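 Non-specific calcium responders were flagged by adding DMSO-dissolved compounds to dye-loaded cells and reading 480/540 nm fluorescence each second for 3 min; ATP served as positive control.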

[6] = p53 small molecule agonists, cell-based qHTS assay with human liver microsomes (AID 1963577)
How it was run: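 Compounds act here after metabolic activation: human liver microsomes and NADPH, both at 0.5 mg/mL final, were co-added to p53RE-bla cells. Incubation ran 16 h at 37 C, followed by LiveBLAzer detection.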

[7] = p53 small molecule agonists, cell-based qHTS assay with rat liver microsomes (AID 1963578)
How it was run: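 Read-out is beta-lactamase reporter fluorescence (LiveBLAzer, 2 h, room temperature, dark) in p53RE-bla cells treated 16 h at 37 C with compound, rat liver microsomes and NADPH, both 0.5 mg/mL final.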

[8] = p53 small molecule agonists, cell-based qHTS assay with human liver microsomes: qHTS cell viability counter screen (AID 1963579); note: nearly all actives have a fitted effect of over 45% in size
How it was run: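 Cells carrying the p53 response-element beta-lactamase reporter are treated for 16 h at 37 C with test compounds in the presence of human liver microsomes and NADPH (both 0.5 mg/mL final); ATP-based CellTiter-Glo luminescence then reports viability.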

[9] = p53 small molecule agonists, cell-based qHTS assay with rat liver microsomes: qHTS cell viability counter screen (AID 1963580); note: nearly all actives have a fitted effect of over 45% in size
How it was run: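 After the beta-lactamase ratio was read, CellTiter-Glo was added to the same wells and luminescence measured at 30 min; cells had been treated 16 h at 37 C with compounds, rat liver microsomes and NADPH (0.5 mg/mL final each).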

[10] = p53 small molecule agonists, cell-based qHTS assay: qHTS cell viability counter screen (AID 1963581); note: nearly all actives have a fitted effect of over 45% in size
How it was run: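 Multiplexed with the reporter read, a CellTiter-Glo step (30 min, room temperature) gauges ATP-based viability of HCT-116 p53RE-bla cells after 16 h compound incubation at 37 C.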

[11] = p53 small molecule agonists, cell-based qHTS assay (AID 1963582; active = well fitted activation curve with a large enough effect in the signal ratio in the repeat runs, not every such curve was filed as active; the % refers to the signal ratio)
How it was run: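 Beta-lactamase reporter cells (p53RE-bla) treated with compounds for 16 h at 37 C; FRET substrate, 2 h, room temperature; fluorescence intensity.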

[12] = molecular target: 5-hydroxytryptamine receptor 2A (Homo sapiens) (UniProt P28223); assay: 5-hydroxytryptamine receptor 2A (HTR2A) small molecule antagonists, cell-based qHTS assay (AID 1963586); note: nearly all actives have a fitted effect of over 45% in size
Chain of 5-hydroxytryptamine receptor 2A (Homo sapiens) (P28223 whole entry, looked up): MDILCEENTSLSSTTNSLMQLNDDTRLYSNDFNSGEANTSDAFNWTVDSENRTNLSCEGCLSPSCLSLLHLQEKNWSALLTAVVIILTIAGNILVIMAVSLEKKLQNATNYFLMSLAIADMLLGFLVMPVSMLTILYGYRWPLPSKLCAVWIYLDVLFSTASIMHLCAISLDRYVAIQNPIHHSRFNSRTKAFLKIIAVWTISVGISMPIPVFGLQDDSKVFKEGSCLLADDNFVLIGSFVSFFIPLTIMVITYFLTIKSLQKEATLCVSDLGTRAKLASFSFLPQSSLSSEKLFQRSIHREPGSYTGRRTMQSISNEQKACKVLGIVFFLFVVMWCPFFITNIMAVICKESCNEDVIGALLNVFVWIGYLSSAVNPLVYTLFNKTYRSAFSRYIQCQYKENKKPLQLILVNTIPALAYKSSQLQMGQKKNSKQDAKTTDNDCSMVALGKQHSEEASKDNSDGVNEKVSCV
How it was run: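 CHO cells stably expressing human HTR2A were plated for 18 h at 37 C, then loaded with calcium dye for 1 h. Compounds were preincubated 5 min at room temperature before DOI (4 nM solution) was added. Kinetic fluorescence was read for 3 min.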

[13] = molecular target: 5-hydroxytryptamine receptor 2A (Homo sapiens) (UniProt P28223); assay: 5-hydroxytryptamine receptor 2A (HTR2A) small molecule agonists, cell-based qHTS assay (AID 1963587); note: nearly all actives have a fitted effect of over 30% in size
How it was run: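 CHO cells stably expressing human HTR2A, plated 18 h, loaded with calcium dye 1 h at 37 C. Agonist mode: compounds added and intracellular calcium fluorescence recorded kinetically for 2 min at 1 sec intervals.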

[14] = molecular target: Muscarinic acetylcholine receptor M1 (Homo sapiens) (UniProt P11229); assay: Cholinergic receptor muscarinic 1 (CHRM1) small molecule antagonists, cell-based qHTS assay (AID 1963588); note: nearly all actives have a fitted effect of over 40% in size; note: potency is the fitted concentration of half-maximal effect
Chain of Muscarinic acetylcholine receptor M1 (Homo sapiens) (P11229 whole entry, looked up): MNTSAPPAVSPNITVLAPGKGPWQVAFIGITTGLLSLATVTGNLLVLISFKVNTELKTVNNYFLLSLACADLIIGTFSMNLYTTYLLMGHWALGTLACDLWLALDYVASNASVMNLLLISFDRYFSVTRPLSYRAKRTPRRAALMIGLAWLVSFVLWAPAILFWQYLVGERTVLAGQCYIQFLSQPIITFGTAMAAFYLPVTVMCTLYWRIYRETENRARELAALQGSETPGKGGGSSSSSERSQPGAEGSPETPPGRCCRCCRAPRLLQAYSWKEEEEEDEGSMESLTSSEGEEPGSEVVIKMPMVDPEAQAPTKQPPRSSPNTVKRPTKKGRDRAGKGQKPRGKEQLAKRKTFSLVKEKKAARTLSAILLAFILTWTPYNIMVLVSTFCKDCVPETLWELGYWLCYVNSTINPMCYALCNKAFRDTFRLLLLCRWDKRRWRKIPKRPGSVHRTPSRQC
How it was run: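 Compounds were tested at 15 concentrations in three independent runs. Dye-loaded CHRM1-CHO cells were exposed 5 min at room temperature before stimulation by acetylcholine added at 50nM. Intracellular calcium was read kinetically on FDSS for 3 min.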

[15] = molecular target: Muscarinic acetylcholine receptor M1 (Homo sapiens) (UniProt P11229); assay: Cholinergic receptor muscarinic 1 (CHRM1) small molecule agonists, cell-based qHTS assay (AID 1963589); note: nearly all actives have a fitted effect of over 35% in size; note: potency is the fitted concentration of half-maximal effect
How it was run: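 qHTS, 15-point titration, 3 independent runs: compounds pin-transferred onto dye-loaded CHRM1-CHO cells (human M1), calcium fluorescence followed every second to detect agonism.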

[16] = cAMP Responsive Elements (CRE) small molecule agonists, cell-based qHTS assay (AID 1963590)
How it was run: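 Quantitative HTS for CRE agonists: HEK 293T CRE-bla cells, overnight plating, 3 h compound incubation at 37 C/5% CO2, then 2 h room-temperature LiveBLAzer B/G FRET substrate loading.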

[17] = molecular target: Beta-2 adrenergic receptor (Homo sapiens) (UniProt P07550); assay: Adrenergic beta2 receptor (ADRB2) small molecule antagonists, cell-based qHTS assay (AID 1963592); note: series mostly up to about 92 µM; nearly all actives have a fitted effect of over 50% in size
Chain of Beta-2 adrenergic receptor (Homo sapiens) (P07550 whole entry, looked up): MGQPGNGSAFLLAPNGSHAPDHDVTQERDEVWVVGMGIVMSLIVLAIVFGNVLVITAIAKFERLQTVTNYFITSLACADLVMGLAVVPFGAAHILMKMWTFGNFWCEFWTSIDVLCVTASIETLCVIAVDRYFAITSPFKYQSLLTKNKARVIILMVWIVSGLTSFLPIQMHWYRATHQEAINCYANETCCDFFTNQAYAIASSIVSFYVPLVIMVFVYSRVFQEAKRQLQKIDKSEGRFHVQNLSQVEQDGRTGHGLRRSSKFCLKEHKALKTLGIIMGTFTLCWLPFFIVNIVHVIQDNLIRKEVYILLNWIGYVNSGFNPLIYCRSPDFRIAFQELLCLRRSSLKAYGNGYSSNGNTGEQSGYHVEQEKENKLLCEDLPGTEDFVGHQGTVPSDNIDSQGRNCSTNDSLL
How it was run: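 Assay format: CHO-ADRB2 cells, 18-20hr seeding at 37C/5% CO2, then compound plus 1nM isoproterenol agonist mix for 0.5hr RT. Homogeneous time-resolved fluorescence cAMP detection after 1hr, expressed as 665/615 nm ratio.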

[18] = molecular target: D(2) dopamine receptor (Homo sapiens) (UniProt P14416); assay: Dopamine D2 receptor (DRD2) small molecule agonists, cell-based qHTS assay (AID 1963594); note: nearly all actives have a fitted effect of over 35% in size
Chain of D(2) dopamine receptor (Homo sapiens) (P14416 whole entry, looked up): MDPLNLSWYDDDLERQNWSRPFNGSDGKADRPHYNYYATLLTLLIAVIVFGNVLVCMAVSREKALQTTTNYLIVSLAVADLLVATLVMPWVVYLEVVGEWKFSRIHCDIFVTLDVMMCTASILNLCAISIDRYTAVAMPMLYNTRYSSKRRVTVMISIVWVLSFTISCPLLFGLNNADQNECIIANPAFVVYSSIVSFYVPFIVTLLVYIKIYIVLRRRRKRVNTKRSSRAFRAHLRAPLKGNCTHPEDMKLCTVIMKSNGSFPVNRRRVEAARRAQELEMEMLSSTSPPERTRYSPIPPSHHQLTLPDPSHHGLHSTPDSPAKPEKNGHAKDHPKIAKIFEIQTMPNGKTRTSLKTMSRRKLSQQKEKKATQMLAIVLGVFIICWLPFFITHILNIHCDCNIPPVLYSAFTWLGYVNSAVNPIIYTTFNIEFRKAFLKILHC
How it was run: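 HEK293 cells stably expressing human DRD2, pre-treated with PDE inhibitor Ro20-1724 (0.1 mM final) and compound 10 min at room temperature, then stimulated with NKH477 (200nM […]) for 30 min. cAMP read by HTRF (665/620 nm).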

[19] = molecular target: D(2) dopamine receptor (Homo sapiens) (UniProt P14416); assay: Dopamine D2 receptor (DRD2) small molecule antagonists, cell-based qHTS assay (AID 1963595; active = well fitted inhibition curve with a large enough effect in the signal ratio in the repeat runs, with a control signal flat; the % refers to the signal ratio)
How it was run: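 Human DRD2 antagonist qHTS measuring cAMP by HTRF. The cells are exposed to compound for 10 min, then to NKH477 (200 nM) and quinpirole (12 nM) for 30 min at RT, with Ro20-1724 (0.1 mM) present throughout.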

[20] = cAMP Responsive Elements (CRE) small molecule antagonists, cell-based qHTS assay (AID 1963591; active = well fitted inhibition curve with a large enough effect in the signal ratio in the repeat runs, not every such curve was filed as active; the % refers to the signal ratio)
How it was run: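 Fluorescence intensity from cleaved LiveBLAzer B/G substrate (2 h, room temperature) quantified CRE-bla activity in HEK 293T cells exposed 3 h to compound with 0.25 uM final NKH477.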

Measured: Potency

C=CCc1cc(OC)c2c(c1)OCO2
not listed: [20]
inactive: all other assays above

Nc1cnn(-c2ccccc2)c(=O)c1Cl
not listed: [16]
inactive: all other assays above

Nc1cc(Cl)cc(C(=O)O)c1Cl
not listed: [17]
inactive: all other assays above

N#Cc1ccccc1Cl
inactive: all assays above

CCCC[N+]1(C)CCCC1 (tested in a mixture with another compound)
active: [14] 9.54 µM | [15] 4.96 µM
not listed: [17]
inactive: all other assays above

Fc1cc(Br)ccc1CBr
not listed: [19] | [20]
inactive: all other assays above

CC(COc1ccc(Oc2ccccc2)cc1)Oc1ccccn1 (stereo not drawn)
active: [2] 17.2 µM
not listed: [17]
inactive: all other assays above

Nc1cc(Cl)cc(Cl)c1
inactive: all assays above
